Assay [1] in a line: qHTS for Inhibitors of the Functional Ribonucleoprotein Complex (vRNP) of Lassa (LASV) Arenavirus: LASV Primary Screen - GLuc reporter signal (AID 1347082; calls by dose curve; tested in HEK293 reporter line; also: nearly all actives have a fitted effect of over 60% in size; also: potency is read from the fitted curve at half-maximal effect; as to activity change, negative = inhibition: % is scaled to controls: 0 for no effect and ±100 for the full control effect).
Assay [2] can be described thus: qHTS for Inhibitors of the Functional Ribonucleoprotein Complex (vRNP) of Lassa (LASV) Arenavirus: Viability assay - alamar blue signal for LASV Primary Screen (AID 1347083; calls by dose curve; tested in HEK293 reporter line; also: nearly all actives have a fitted effect of over 80% in size; also: potency is read from the fitted curve at half-maximal effect; as to activity change, negative = reduced viability: % is scaled to controls: 0 for no effect and ±100 for the full control effect).
Assay [3] has as its target Nucleoprotein (Lymphocytic choriomeningitis virus (strain Armstrong)) (UniProt P09992). Kind of assay: qHTS for Inhibitors of the Functional Ribonucleoprotein Complex (vRNP) of Lymphocytic Choriomeningitis Arenaviruses (LCMV): LCMV Primary Screen - GLuc reporter signal (AID 1347086; also: nearly all actives have a fitted effect of over 70% in size; also: potency is read from the fitted curve at half-maximal effect; as to activity change, negative = inhibition: % is scaled to controls: 0 for no effect and ±100 for the full control effect). (In general: qHTS replaces the single test concentration by a dilution series.)
Assay [4] is described as follows: Primary qHTS for inhibitors of SARS-S pseudo-typed particle cell entry (AID 1479145). Also: % is scaled to controls: 0 for no effect and ±100 for the full control effect; nearly all actives have a fitted effect of over 45% in size.
The nature of assay [5]: Primary qHTS for Huh7 cytotoxicity: counterscreen for inhibitors of MERS-S pseudotyped particle cell entry (AID 1479147). The note with it: outcome: dose series up to 57.1 µM unless noted.
Assay [6] in a line: Primary qHTS for inhibitors of MERS-S pseudo-typed particle cell entry (AID 1479149). Also: nearly all actives have a fitted effect of over 60% in size. As to activity change, negative = inhibition: % is scaled to controls: 0 for no effect and ±100 for the full control effect.
The nature of assay [7]: Primary qHTS for Vero E6 cytotoxicity: counterscreen for inhibitors of SARS-S pseudo-typed particle cell entry (AID 1479150). The following applies: outcome: dose series up to 57.1 µM unless noted.
Assay [8] in a line: Cytotoxicity counterscreen for inhibitors of SARS-CoV-2 cell entry (AID 1645845). Also: nearly all actives have a fitted effect of over 50% in size. Also: potency is read from the fitted curve at half-maximal effect. The procedure, abridged:
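Expi293F/hACE2 cells seeded overnight; cpd pin-transferred in DMSO, 1 h preincubation, + media, 48 h 37 C 5% CO2; ATPLite 1step luminescence; normalized to cells and no cells.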
(In general: The purpose of a counterscreen is to sort out artefacts and off-target activity.)

Assay [9] can be described thus: Primary qHTS to identify inhibitors of SARS-CoV-2 cell entry (AID 1645846). Also: nearly all actives have a fitted effect of over 45% in size. Also: potency is read from the fitted curve at half-maximal effect. The note with it: activity change, negative = inhibition: at 57.1 µM (top of the series) unless noted. The procedure, abridged:
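Luminescence readout (Bright-Glo luciferase) 48 h after pseudoparticle addition. HEK293-ACE2 cells, 1500/well; compound pre-incubation 1 h; Normalized to spike PP and bald PP.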

Assay [10] concerns the target Alpha-galactosidase (Coffea arabica) (UniProt Q42656). Nature of the assay: Counterscreen for Glucocerebrosidase Inhibitors: qHTS Assay for Coffee Bean alpha-Galactosidase at pH 4.5 (AID 957; active = well fitted curve in the direction sought with a large enough effect; an effect the other way counts as inactive or inconclusive;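 also: plate controls were enzyme alone for no effect and no enzyme for full effect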). In short, it runs like this: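 AC50 values derive from Hill-equation modeling of concentration-response data, normalized to no-enzyme and full-activity controls. The pH 4.5 citrate assay used 2 nM coffee bean enzyme and 80 uM fluorogenic substrate for 20 min.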

For assay [11] the target is unchanged. Kind of assay: Counterscreen for Glucocerebrosidase Inhibitors: qHTS Assay for Coffee Bean alpha-Galactosidase at pH 5.9 (AID 998; active = well fitted curve in the direction sought with a large enough effect; an effect the other way counts as inactive or inconclusive;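 also: plate controls were uninhibited enzyme for no effect and no-enzyme basal signal for full effect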). The procedure, abridged: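 Green coffee bean enzyme (2 nM final) was incubated with compounds (0.7 nM–77 uM) and 4-methylumbelliferyl alpha-D-galactopyranoside (80 uM) in citrate buffer pH 5.9, 20 min at room temperature. High-pH stop; fluorescence 365/440 nm; AC50 from Hill fits.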

A short description of assay [12]: Inducers of the Endoplasmic Reticulum Stress Response (ERSR) in human glioma: Validation (AID 504836; active = well fitted curve in the direction sought with a large enough effect; an effect the other way counts as inactive or inconclusive; also: 0% is about no effect). The procedure, abridged:
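Stably transfected U87-MG human glioma cells carrying a GRP78-based luminescent sensor were seeded at 1000 cells/well, pin-dosed with compounds and incubated 16 h. Luciferase reagent was then added, and end-point luminescence was read after 10 min at room temperature.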

Assay [13] is described as follows: qHTS for Inhibitors of the Functional Ribonucleoprotein Complex (vRNP) of Lymphocytic Choriomeningitis Arenaviruses (LCMV): Viability assay - alamar blue signal for LCMV Primary Screen (AID 1347085; calls by dose curve; tested in HEK293 reporter line; also: nearly all actives have a fitted effect of over 80% in size; also: potency is read from the fitted curve at half-maximal effect).
Assay [14] concerns the target Nuclear receptor subfamily 1 group I member 3 (Homo sapiens) (UniProt Q14994). Kind of assay: Primary qHTS for antagonist of constitutive androstane receptor (CAR) against the NCATS DSHEA and TCM libraries (AID 1794836; active = well fitted curve in the direction sought with a large enough effect; an effect the other way counts as inactive or inconclusive). The procedure, abridged: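 HepG2 cells stably carrying hCAR and a CYP2B6 luciferase reporter (2,500 cells/well) attached for 5 h, then received compounds with 48 uM CITCO for 24 h at 37C. ONE-Glo luminescence read antagonism; CellTiter-Fluor (405/540 nm) gave viability.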

Assay [15] is described as follows: qHTS profiling of the MIPE4 collection as inhibitors of Plasmodium falciparum (DD2) proliferation (AID 743345; call rule not given here). The note with it: P. falciparum Dd2 in erythrocytes, SYBR Green DNA, 72 h; at 28.5 µM (top of the series) unless noted. In short, it runs like this: (§1)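 Erythrocytes infected with P. falciparum (0.3% parasitemia, 2.5% hematocrit) incubated with compounds 72 h at 37 C, 5% CO2. Lysis with saponin/Triton buffer containing SYBR Green I, overnight at room temperature in the dark; DNA fluorescence (485/535 nm) normalised to 0.29 uM artemisinin and DMSO.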

A short description of assay [16]: qHTS profiling of the MIPE4 collection as inhibitors of Plasmodium falciparum (3D7) proliferation (AID 743344; call rule not given here;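 also: scaled between DMSO vehicle wells and 0.29 µM artemisinin as full inhibition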). The following applies: P. falciparum 3D7 in erythrocytes, SYBR Green DNA fluorescence, 72 h; at 28.5 µM (top of the series) unless noted. The procedure, abridged:
as §1

Assay [17] can be described thus: qHTS profiling of the MIPE4 collection as inhibitors of Plasmodium falciparum (DD2) proliferation (Rep 2) (AID 743346; call rule not given here). The note with it: P. falciparum Dd2 in erythrocytes, SYBR Green DNA, 72 h; at 28.5 µM (top of the series) unless noted. The procedure, abridged: as §1

Several values for one entry are separate records, joined by “and”; a condition that tells them apart may be missing. Identical values can stand only once. Inconclusive results are not listed. Activity calls are given as the source filed them. Unless noted, calls follow the shape of the full dose curve.

Sequence of Alpha-galactosidase (Coffea arabica) (Q42656 whole entry, looked up): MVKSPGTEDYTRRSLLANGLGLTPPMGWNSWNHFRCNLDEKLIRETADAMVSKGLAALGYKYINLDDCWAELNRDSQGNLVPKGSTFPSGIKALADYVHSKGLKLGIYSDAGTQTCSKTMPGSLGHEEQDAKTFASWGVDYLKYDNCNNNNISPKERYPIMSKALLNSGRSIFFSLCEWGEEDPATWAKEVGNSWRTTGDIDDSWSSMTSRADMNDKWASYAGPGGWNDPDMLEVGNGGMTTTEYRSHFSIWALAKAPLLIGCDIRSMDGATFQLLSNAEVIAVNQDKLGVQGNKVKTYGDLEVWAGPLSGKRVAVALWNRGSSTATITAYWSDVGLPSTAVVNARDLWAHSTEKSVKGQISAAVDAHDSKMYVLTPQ
Sequence of Nucleoprotein (Lymphocytic choriomeningitis virus (strain Armstrong)) (P09992 whole entry, looked up): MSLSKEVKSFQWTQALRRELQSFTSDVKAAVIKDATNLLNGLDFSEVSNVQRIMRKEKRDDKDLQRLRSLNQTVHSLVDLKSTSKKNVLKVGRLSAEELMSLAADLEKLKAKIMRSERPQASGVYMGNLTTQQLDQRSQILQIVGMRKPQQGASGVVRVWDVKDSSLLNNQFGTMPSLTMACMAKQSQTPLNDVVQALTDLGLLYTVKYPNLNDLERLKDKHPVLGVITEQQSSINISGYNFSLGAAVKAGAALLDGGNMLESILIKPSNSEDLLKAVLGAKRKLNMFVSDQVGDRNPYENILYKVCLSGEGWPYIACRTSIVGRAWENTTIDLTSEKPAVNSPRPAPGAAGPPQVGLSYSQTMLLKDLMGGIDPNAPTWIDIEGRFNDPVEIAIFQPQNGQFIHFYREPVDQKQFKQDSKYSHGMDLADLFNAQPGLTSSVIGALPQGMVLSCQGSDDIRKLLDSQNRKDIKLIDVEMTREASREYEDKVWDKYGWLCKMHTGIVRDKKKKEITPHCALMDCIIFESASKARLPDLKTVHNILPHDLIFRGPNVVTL
Sequence of Nuclear receptor subfamily 1 group I member 3 (Homo sapiens) (Q14994 whole entry, looked up): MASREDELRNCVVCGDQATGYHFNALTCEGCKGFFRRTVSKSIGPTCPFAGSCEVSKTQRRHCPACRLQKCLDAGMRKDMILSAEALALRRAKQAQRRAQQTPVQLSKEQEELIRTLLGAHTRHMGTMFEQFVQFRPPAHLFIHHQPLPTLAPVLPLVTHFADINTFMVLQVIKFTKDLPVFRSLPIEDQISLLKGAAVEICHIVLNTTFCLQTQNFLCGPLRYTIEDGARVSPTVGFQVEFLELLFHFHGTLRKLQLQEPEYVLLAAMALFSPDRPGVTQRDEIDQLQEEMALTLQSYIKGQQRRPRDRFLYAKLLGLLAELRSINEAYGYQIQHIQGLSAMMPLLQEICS

For the molecule `Cc1ccc(NC(=O)Nc2cc(C(F)(F)F)ccc2F)cc1Nc1ccc2c(c1)NC(=O)C2=Cc1ccc[nH]1`, the figures for the Potency in [1], in [2] and in assay [3] were 30.6 µM (active), 17.2 µM (active) and 27.3 µM (active), respectively.
Turning to `CC#CCn1c(N2CCC[C@@H](N)C2)nc2c1c(=O)n(Cc1nc(C)c3ccccc3n1)c(=O)n2C`, the Potency result in assay [1], in assay [2], in [3], in assay [4], in assay [6] and in [8] was “inactive” in each case. The outcome in assay [5] and in [7] was inactive. Also, the activity change, negative = inhibition in [9] was -18.4% and -12.2%.
As for `COc1cc(C(=O)O[C@@H]2CC(C)=CC[C@@]3(C)CC[C@](O)(C(C)C)[C@H]23)ccc1O`, the Potency entry in [1], in assay [2] and in [3] was “inactive” in each case.
As for `CC(=O)O[C@@H]1/C=C/[C@](C)(O)C[C@@H](C)C/C=C/[C@H]2[C@H](O)C(C)=C(C)[C@H]3[C@H](Cc4ccccc4)NC(=O)[C@@]123`, the Potency entry in assay [1] and in [3] was “inactive” in each case. In addition, in assay [2], the Potency is 2 µM (active).
Consider `CCCCCCCCCCCCCCCC(N)=O`, for which the values for the activity change, negative = inhibition in assay [1] and in assay [3] were 1.8% [at 5.82 µM] (inactive) and -29.4% [at 5.82 µM] (inactive), respectively. In addition, in assay [2], the activity change, negative = reduced viability was 2.57% [at 5.82 µM] (inactive).
For the molecule `COc1cc(Cl)cn2c(-c3cccc(NC4CNC4)n3)cnc12`, the Potency result in assay [1] and in [3] was “inactive” each time. In addition, the Potency in assay [2] is 21.7 µM (active).
Regarding `CCN(CC)CCCCCCCCOC(=O)c1cc(OC)c(OC)c(OC)c1`, the result in assay [10], in [11] and in assay [12] was inactive. Besides, the Potency entry in assay [1], in assay [2] and in assay [13] was “inactive” each time.
As for `C=C1C2[C@H](OC(C)=O)[C@@H]3CC(=O)[C@]4(C)OC[C@@]3(C)[C@@]4(O)[C@@H](OC(C)=O)[C@H](OC(C)=O)[C@@]2(COC(=O)c2ccccc2)[C@@H](OC(C)=O)C[C@@H]1O` (some centres undefined), the Potency entry in assay [1], in [2] and in assay [3] was “inactive” in each case.
As to `C[C@]12C=CC(=O)C=C1CC[C@@H]1[C@@H]2CC[C@]2(C)C(=O)CC[C@@H]12`, the Potency entry in assay [1], in assay [2] and in assay [3] was “inactive” in each case.
Regarding `CN(C)Cc1cccc(N=C(c2ccccc2)c2c(O)[nH]c3cc(C(=O)N(C)C)ccc23)c1`, the Potency entry in assay [1], in assay [3] and in [8] was “inactive” in each case. Also, in assay [2], the Potency was 13.7 µM (active).
Turning to `COc1ccc(-c2cc3c(C)nc(N)nc3n(C3CCC(OCCO)CC3)c2=O)cn1` (centres undefined), the Potency in [1] is 0.153 µM (active); in [2], 0.0544 µM (active); in [3], 0.153 µM (active).
For the molecule `COCCCCC(=NOCCN)c1ccc(C(F)(F)F)cc1`, the outcome in assay [10] and in assay [11] was inactive. In addition, the Potency result in [1] is “inactive”. Also, the Potency in assay [2] is 1.93 µM (active); in assay [13], 38.5 µM (active).
On to `COc1ccc(CCC(=O)c2c(O)cc(O[C@@H]3O[C@H](CO)[C@@H](O)[C@H](O)[C@@H]3O[C@@H]3O[C@@H](C)[C@H](O)[C@@H](O)[C@@H]3O)cc2O)cc1O`, for which the Potency in [1] was 7.69 µM (active); in assay [2] it was 5.44 µM (active); in [3], 6.11 µM (active).
For `C=C(C)[C@@]12OC3(c4ccccc4)O[C@@H]1[C@@H]1[C@@H]4O[C@]4(CO)[C@@H](O)[C@]4(O)C(=O)C(C)=C[C@H]4[C@@]1(O3)[C@H](C)[C@H]2OC(=O)/C=C/C=C/c1ccccc1`, in that order: “inactive”, “inactive” and “inactive”.
In the same order, the values of `CC(C)(C)NC(=O)[C@H]1CN(Cc2cccnc2)CCN1C[C@@H](O)C[C@@H](Cc1ccccc1)C(=O)N[C@H]1c2ccccc2C[C@H]1O` are “inactive”, “inactive” and “inactive”.
Turning to `NC[C@@H]1O[C@H](C23CC4CC(CC(C4)C2)C3)Cc2c1ccc(O)c2O`, the molecule was called inactive in assay [10], in [11] and in assay [12]. The Potency entry in assay [1], in assay [2] and in assay [13] was “inactive” in each case.
As to `O=C1c2ccccc2C(=O)N1Cc1ccccc1`, the Potency result in [1], in [2] and in assay [3] was “inactive” in each case.
With `C[C@@H](NCc1cc2ccccc2[nH]1)c1cccc2ccccc12`, the Potency entry in [1], in assay [2] and in assay [3] was “inactive” throughout. For the same molecule, the Potency in assay [8] was 31.6 µM (active).
`Cc1ncc(C[n+]2csc(CCO)c2C)c(N)n1`: the Potency result in [1], in assay [2], in assay [3], in assay [4], in [6] and in assay [8] was “inactive” in each case. Further, in [14], the Potency entry was “inactive”. Also, the call in assay [5] and in assay [7] was inactive.
As for `Nc1ncnc2c1ncn2[C@@H]1O[C@H](CO)C[C@@H]1O`, the Potency result in [1], in assay [2] and in [3] was “inactive” throughout.
For the molecule `CCNc1cc(NC2CCC(O)CC2)nc(Nc2ccc3c(ccn3Cc3ccccc3)c2)n1` (centres undefined), the Potency entry in assay [1], in [2] and in [8] was “inactive” throughout.
`CC=C(C)C(=O)O[C@H]1C(C)=C[C@]23C(=O)[C@@H](C=C(CO)[C@@H](O)[C@]12O)[C@H]1[C@@H](C[C@H]3C)C1(C)C`: the parasite growth remaining, % of DMSO control (lower = more inhibition) in assay [15] amounted to 78.2%. Further, the Potency entry in assay [1] and in [3] was “inactive” in each case. In addition, in assay [2], the Potency is 4.32 µM (active).
As for `Oc1ccc(-c2ccc(-c3cc(Nc4cccc(CNC5CC5)c4)n[nH]3)cc2)c(O)c1`, the Potency was 24.3 µM (active) in assay [1], 3.06 µM (active) in [2], 12.2 µM (active) in assay [3] and 10 µM (active) in [9].
Take `C[C@H](CCC(=O)O)[C@H]1CC[C@H]2[C@H]3[C@@H](CC[C@]12C)[C@@]1(C)CC[C@@H](O)C[C@H]1C[C@@H]3O`: the parasite growth, % of DMSO control in assay [16] worked out at 8.82%. Besides, the parasite growth remaining, % of DMSO control (lower = more inhibition) in assay [15] was 12.3%. Also, the parasite growth, % of control (lower = inhibition) in [17] was found to be 16.6%. Moreover, the Potency entry in assay [1], in [2], in [4], in [6] and in [8] was “inactive” throughout. In addition, the call in assay [5] and in assay [7] was inactive. In addition, the activity change, negative = inhibition in assay [9] is 0.336%.

These data come from PubChem BioAssay (NCATS).
